F-actin modifier = modifiers of F-actin cytoskeleton organization, primary screen, imaging, HUVEC, phalloidin staining, high-content imaging. actives 0.18% (n = 91,000). HUVEC TNFa F-actin phalloidin imaging. AID 836, 2007. inhibition, % at 2 µM;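 active means inhibition above the batch mean plus 3 SD and confirmed as a hit by visual image inspection, cut at about 30% in these data, passing the limit was not always enough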
E-sel TNF inh = E-selectin induction blockers in HUVEC – imaging, immunofluorescence, high content, primary screen | HUVEC TNFa-induced E-selectin immunofluorescence | inhibition, % at 2 µM | actives 0.71% (n = 120,000) | AID 1246, 2008;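 active means inhibition above the batch mean plus 3 SD, and confirmed as a hit on visual image review, cut at about 43% in these data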;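 further: 0% = TNF-stimulated DMSO wells and 100% = unstimulated control wells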
VCAM1 TNFa inh = inhibitors of TNFa-induced VCAM1 expression, primary screen, imaging, HUVEC, TNFa stimulus, immunofluorescence; actives 0.48% (n = 95,000); HUVEC TNFa-induced VCAM-1 immunofluorescence, high-content imaging; inhibition, % at 2 µM;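 active means inhibition above the batch mean plus 3 SD, with images confirmed as a hit by eye, cut at about 37% in these data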;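 further: 0% = TNF-stimulated DMSO wells and 100% = unstimulated control wells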
TNFa cytotox = cytotoxicity in TNFa-stimulated HUVEC, primary screen, cytotoxicity control for VCAM1 expression modulator project, imaging, Hoechst nuclei count | actives 0.17% (n = 93,000) | cell count reduction, % at 2 µM | HUVEC TNFalpha-stimulated, Hoechst cell count;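 active means cell count reduction exceeding the screen mean by over 5 SD, scaled to untreated wells per plate, cut at about 78% in these data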;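 further: cells counted after 24 h of TNF alpha exposure following the 1 h pretreatment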
INS promoter inh = inhibitors of insulin promoter-driven GFP, primary screen, imaging, TRM-6 cells (human fetal islet line), eGFP reporter, cell count. inhibition, % at 2 µM. AID 1273, 2008. reporter expression induced with tamoxifen. actives 0.9% (n = 130,000);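 active means inhibition above the mean plus 3 SD, with well images judged a real hit on visual review, cut at about 60% in these data, passing the limit was not always enough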
Phagocytosis inh = inhibitors of macrophage phagocytosis, primary screen, imaging, J774A.1 cells, IgG beads | J774A.1 macrophage IgG-bead phagocytosis | inhibition, % at 5 µM | actives 0.07% (n = 110,000) | AID 1029, 2008;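 active means inhibition above the mean of the plate negative controls plus 5 SD, cut at about 13% in these data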;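 further: phagocytic index as fraction of beads internalized from green versus red external bead signal; plate controls were DMSO negative control for no effect and cytochalasin-D positive control for full effect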
Starred values were filed as active, the others as inactive; x = no result given; [ ] = dose if it differs, or a comment. In the library only some 1.6% were active in any assay of this set; here they are far more common.

SMILES	F-actin modifier	E-sel TNF inh	VCAM1 TNFa inh	TNFa cytotox	INS promoter inh	Phagocytosis inh
O=c1[nH]c(CN2CCN(CCO)CC2)nc2ccccc12	-2	-1	13	-10	100*	x
COc1ccc(CCNc2oc(COc3ccccc3F)nc2C#N)cc1	62*	x	6	-42	38	0
Cc1ccccc1OCCC(=O)OCC(=O)Nc1cc(S(=O)(=O)N2CCOCC2)ccc1Cl	x	x	x	x	33	x
COc1cc(NC(=S)NC2CC2)c(OC)cc1Cl	x	x	x	x	41	-4
Cc1ccc(NC(=O)CSc2nnc(Cc3ccccc3)o2)c(C)c1	x	x	x	x	-7	x
CC(=O)Nc1ccc2c(c1)nc1n2CCN(C2CCCCC2)C1	x	x	x	x	-13	x
Cn1c(=N)n(CC(O)c2cccc3ccccc23)c2ccccc21 (centres undefined)	-14	x	43	83*	-64	0
O=C(COc1ccccc1/C=C1\SC(=O)NC1=O)Nc1ccccc1	x	-3	x	x	82*	x
O=S(=O)(NCCO)c1cccc2cccnc12	2	9	13	-26	x	50*[artifact]
CC1CCCCN1C(=O)CCS(=O)(=O)c1cccc2nonc12 (centres undefined)	x	x	x	x	-33	x
CCOc1ccccc1NC(=O)Cc1ccccc1OC	-22	0	32	8	81*	-1
CCCNC(=S)N(Cc1ccccc1)Cc1nc2ccccc2c(=O)[nH]1	x	7	x	x	-62	-15
CCCOC(=O)C1=C(C)OC23OC(N)=C(C#N)C12C(=O)c1ccccc13 (centres undefined)	-16	-26	-12	-13	12	x
CCn1nc(C)c(/C=N/NC(=O)c2ccoc2C)c1C	15	-13	5	-20	29	0
O=C(O)c1ccc(-c2ncc[nH]2)cc1	x	-12	x	x	80*	x
CCC(=O)n1nc(-c2ccc(OC)cc2)nc1SC	9	14	19	-13	89*	x
O=C(N/N=C\c1ccc(CNS(=O)(=O)c2ccccc2)o1)C(=O)Nc1ccc(F)cc1	x	x	x	x	30	-8
COc1ccc(C(C)=O)cc1CSc1nc2cc(Cl)ccc2o1	-3	3	7	-13	74*	0
CC[n+]1c(/C=C2/C=C(C)CC(C)(C)C2)sc2ccc(OC)cc21	-18	67*	3	-23	31	x
Cc1ccccc1NC(=O)CSc1nnc(Cc2ccccc2)o1	-2	-6	0	-12	75*	x
Cc1nn(C)cc1CN(C)C(=O)c1cc(COc2ccc(F)cc2F)on1	x	-9	x	x	40	x
CCN(CC)CCNC(=O)COc1ccc(Cl)cc1Cl	5	-3	12	-4	-49	x
Cc1ccc2sc(N(CCCN(C)C)C(=O)CN3C(=O)c4ccccc4C3=O)nc2c1C	x	x	x	x	33	x
COc1ccc2occ(C(C)=O)c2c1	-11	-8	2	-16	7	0
Cc1ccc(C(=O)C(C)N2C(=O)NC(C)(c3ccccc3)C2=O)cc1 (centres undefined)	x	x	x	x	-64	x
SMILES	F-actin modifier	E-sel TNF inh	VCAM1 TNFa inh	TNFa cytotox	INS promoter inh	Phagocytosis inh
O=C(CN1C(=O)C2CC=CCC2C1=O)Nc1ccc(S(=O)(=O)N2CCOCC2)cc1 (centres undefined)	x	-14	x	x	73*	x
C=C(C)CSc1nc2nc(C)c(Br)cc2[nH]1	0	13	3	-6	79*	-1
CC(=O)Nc1ccc(S(=O)(=O)n2cnc(C)c2)cc1	-9	9	91*	98*	x	1
COc1ccc(-c2nn(-c3ccccc3)cc2/C=C/C(=O)N2CCN(c3ccccn3)CC2)cc1	x	-20	x	x	33	x
COc1ccc(/C=N/NC(=O)C(C)n2cnc3ccccc3c2=O)cc1OC (centres undefined)	x	96*	x	x	13	-6
CCC1Sc2ccccc2N(CC(=O)NCc2ccc3c(c2)OCO3)C1=O (centres undefined)	x	95*	x	x	-23	-2
COCC(C)NC(=O)NC1(C(F)(F)F)Oc2ccc(Cl)cc2O1 (centres undefined)	22	x	6	-1	71*	-1
CC(=O)Nc1ccc(-c2cc(NC(C)=O)n(-c3ccccc3)n2)cc1	7	-7	-6	-17	x	0
COc1cc(-c2noc(CCC(=O)Nc3cccnc3)n2)cc(OC)c1OC	-13	62*	7	2	17	-1
O=C(Oc1ccc2ccc(=O)oc2c1)N1CCOCC1	-29	x	90*	79*	-57	0
COc1ccccc1N1CCN(S(=O)(=O)Cc2ccccc2Cl)CC1	x	25	x	x	89*	-2
CCCOC(=O)CSC1=C(C#N)C(c2ccccc2OC)C(C#N)C(=O)N1 (centres undefined)	-4	x	92*	83*	x	-1
CCCCOc1ccc(CC2CCC(=O)NC2=O)cc1 (centres undefined)	x	-6	x	x	7	x
NC(=O)C1CCCN(C(=O)c2ccc(Cl)cc2)C1 (centres undefined)	-12	12	14	8	50	0

Screening data from PubChem.
